We go through 40 compounds from ChEMBL document CHEMBL3433997, “St. Jude Leishmania screening dataset” (2016).

Usually inhibition stands for the change of the read-out against control, counted positive when it falls.

Each structure is given as a SMILES string.

In one assay the target is Solute carrier family 2, facilitated glucose transporter member 1 (Homo sapiens) (UniProt P11166). Briefly: ST_JUDE_LEISH: Cytotoxicity at 2uM final concentration against transgenic Leishmania Mexicana promastigotes LmGLUT1 that are glucose transport deficient and complemented with the human glucose transporter GLUT1. Activity is measured by DNA content using SYBR green in vitro. Type of assay: functional.
Solute carrier family 2, facilitated glucose transporter member 1 (Homo sapiens), sequence (P11166 whole entry): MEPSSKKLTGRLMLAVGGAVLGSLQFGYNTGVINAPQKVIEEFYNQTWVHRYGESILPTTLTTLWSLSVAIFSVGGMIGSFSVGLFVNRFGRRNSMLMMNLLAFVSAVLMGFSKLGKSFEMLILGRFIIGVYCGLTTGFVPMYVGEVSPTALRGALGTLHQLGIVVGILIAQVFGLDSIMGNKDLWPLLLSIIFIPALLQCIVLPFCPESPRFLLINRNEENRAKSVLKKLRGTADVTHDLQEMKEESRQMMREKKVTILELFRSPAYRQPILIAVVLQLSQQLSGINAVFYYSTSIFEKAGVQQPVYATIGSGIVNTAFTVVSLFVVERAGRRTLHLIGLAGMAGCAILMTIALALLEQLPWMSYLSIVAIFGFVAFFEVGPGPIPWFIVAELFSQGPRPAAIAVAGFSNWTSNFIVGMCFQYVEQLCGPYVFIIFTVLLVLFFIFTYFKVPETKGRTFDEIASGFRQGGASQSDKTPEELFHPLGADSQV
Consider `CC(C)COc1ccc(Cl)cc1Cc1ccc(-c2nc3cc(CCN4CCCC4)ccc3[nH]2)o1`, for which the inhibition was 0.75%.
Regarding `O=C(NCCc1ccc(Cl)c(Cl)c1)c1ccc(CNC(=O)c2ccc(O)c(-c3ccc(Cl)c(Cl)c3)c2)cc1`, the inhibition came out at 0.99%.
Same read-out and setting: next, `CCOC(=O)CN(c1ccc(Br)cc1OCCOc1cc(Br)ccc1N(CC(=O)OCC)C(C)C(=O)OCC)C(C)C(=O)OCC` (stereo unspecified): 1.16%; `O=C(Nc1nccs1)c1cn(-c2ccccc2)nc1-c1ccc(Cl)s1`: 3.1%; `CCc1ccc(NC(=O)c2ccc(CN3CCCN(Cc4cccc(C)c4)CC3)cc2)cc1`: 7.45%.
Regarding `O=C(Nc1ccc(OC2CCN(Cc3ccsc3)C2)c(Cl)c1)c1ccsc1` (stereo unspecified), the inhibition was 2.57%.
Take `O=c1cc(NCCCNC(CNCCc2ccccc2)c2cc(Br)cc(Br)c2)[nH]c2ccccc12` (stereo unspecified): the inhibition turned out to be 2.57%.
On to `CCOC(=O)c1cc(=O)c2ccc(OCC#N)cc2o1`, for which the inhibition is 88.5%.
Turning to `Cc1ccccc1Cn1c(CN2CCC(C(=O)NC3CC3)CC2)cc2ccccc21`, the inhibition came out at 2.57%.
Turning to `CCN(CCNC(=O)C1CCN(c2cc(-c3cccc(C)c3)ncn2)CC1)Cc1ccccc1`, the inhibition is 4.41%.
As for `CC(C)CCN1CCCN(Cc2ccc(C(=O)NCc3ccc(Cl)cc3)cc2)CC1`, the inhibition turned out to be 2.09%.
For the compound `Cc1ccc(O)c(-c2cc(C(=O)Nc3ccc(S(=O)(=O)N4CCCCCC4)cc3)[nH]n2)c1`, the inhibition was -2.76%.
As for `COc1ccccc1CNc1nc(Nc2ccccc2C)nc2ccccc12`, the inhibition turned out to be 38.4%.
For `COc1cccc(Cn2ccc3c4c(N)nc(N)nc4ccc32)c1`, the inhibition amounted to 94.3%.
`CN(C)Cc1ccc2cc(NC(=O)c3ccc(-c4ccc(Cl)cc4)cc3)ccc2c1`: the inhibition is -1.97%.
Consider `Fc1cc(Cl)ccc1Nc1ccnc2cc(-c3ccc(CN4CCNCC4)o3)ccc12`, for which the inhibition turned out to be 1.02%.
The same measure, in the same setting: next, `O=C(NCCCCN1CCC(c2ccc3ccccc3c2O)CC1)c1ccc(NC(=O)c2ccc(Cl)cc2)cc1`: -0.08%; `COc1ccc2nccc([C@@H](O)CN3CCC(NC(=O)/C=C/c4ccc5[nH]c(=O)ccc5c4)CC3)c2c1`: 2.93%.
On to `COc1ccccc1CC1CCCN(C2CCC(NC(=O)c3cc4ccccc4[nH]3)CC2)C1` (stereo unspecified), for which the inhibition was 0.46%.
On to `CC(C)NCc1cccc(-c2ccc(NC(=O)c3ccc(F)cc3)cc2)c1`, for which the inhibition turned out to be 3.19%.
`COc1ccc(Nc2nccc(N3CCC(NC(=O)Nc4cc(C)ccc4C)C3)n2)cc1` (stereo unspecified): the inhibition is 10.3%.
Still for that read-out and setting: next, `CO/C(=C\C=C\c1cc2cc(Cl)c(Cl)cc2[nH]1)C(=O)NCCCN1CCN(c2cccc(CCCO)c2)CC1`: 6%; `CC[C@H](C)CNC(=O)c1cccc(-c2ccc(CN3CCC(N4CCCC4)CC3)cc2)n1`: 2.3%.
Consider `Fc1ccc(C2N=C(SCCSC3=NC(c4ccc(F)cc4)C(c4ccc(F)cc4)N3)NC2c2ccc(F)cc2)cc1` (stereo unspecified), for which the inhibition is 1.34%.
Regarding `CCc1cc(Cc2cnc(N)nc2N)cc(CC)c1OC`, the inhibition was determined as 2.48%.
The same measure, in the same setting: the result for `O=C(Nc1cccc(CN2CCN(Cc3cccc(O)c3)CC2)c1)c1ccc(Cl)c(Cl)c1` reads -1.71%.

Another assay concerns the target Hexose transporter 1 (Plasmodium falciparum) (UniProt O97467). Briefly: ST_JUDE_LEISH: Cytotoxicity at 2uM final concentration against transgenic Leishmania Mexicana promastigotes LmPfHT that are glucose transport deficient and complemented with the Plasmodium falciparum hexose transporter. Activity is measured by DNA content using SYBR green in vitro. Type of assay: functional.
On to `COc1ccc(NC(=O)/C=C/c2ccccc2Cl)cc1OCCN1CCC(N(C)C)CC1`, for which the inhibition stood at 1.6%.
Same read-out and setting: next, `CCN1CCC(N(Cc2ccc(-c3ccc(C(F)(F)F)cc3)cc2)C(=O)Cn2c(CCc3cccc(F)c3F)cc(=O)c3ccc(OCc4ccccc4)cc32)CC1`: 3.24%; `COc1cc2c(cc1S(=O)(=O)c1ccc(NC(=O)c3cccc(C(F)(F)F)c3)cc1)CCN(C)CC2`: 0.62%; `COc1cc(OC)cc(-c2nn(-c3ccc([N+](=O)[O-])cc3C#N)c(=S)n2CC2CCCO2)c1` (stereo unspecified): 1.07%.
As to `CCN(CC)CCN(CCN(CC)CC)c1ccc(-c2nc3cc(Cl)c(Cl)cc3[nH]2)cc1`, the inhibition is 16.3%.
For the compound `CCC(=O)N(c1ccccc1)C1CCN(CCCC(NC(=O)c2cc(C(F)(F)F)cc(C(F)(F)F)c2)c2ccc(Cl)c(Cl)c2)CC1` (stereo unspecified), the inhibition worked out at 5.36%.
Consider `Cc1cc(N2CCCCC2)nc2ccc(NC(=O)c3cncc(Br)c3)cc12`, for which the inhibition is 9.8%.
Regarding `COc1cccc(OC2CCN(C(=O)c3ccc(-c4ccc(N5CCCC5=O)cc4C)cc3)CC2)c1`, the inhibition is 0.88%.
For `Cc1nc(-c2cccc(Nc3ccnc4cc(-c5nccs5)ccc34)c2)no1`, the inhibition is 2.43%.
Regarding `O=C1COC2(CN1C1CCN(Cc3ccc(O)cc3Cl)C1)c1ccccc1-c1ccccc12` (stereo unspecified), the inhibition was 2.74%.
Consider `Cc1ccc2nc(C)cc(N/N=C/c3ccc([N+](=O)[O-])cc3)c2c1`, for which the inhibition is 101%.
Consider `c1ccc(-c2nnc(-c3ccccn3)nc2NC2CCCCC2)cc1`, for which the inhibition came out at 79.8%.
Still for that read-out and setting: the result for `COc1cc2c(cc1S(=O)(=O)c1ccc(COc3ccc(C(F)(F)F)cc3)cc1)CNCC2` reads -0.71%; that for `Cc1ccc(NC(=O)c2cc([N+](=O)[O-])ccc2NCc2cccnc2)cc1Cl`, 0.38%.
On to `CC(C)COc1ccc(Cl)cc1Cc1ccc(-c2nc3cc(CCN4CCCC4)ccc3[nH]2)o1`, for which the inhibition amounted to 3.33%.
For `O=C(NCCc1ccc(Cl)c(Cl)c1)c1ccc(CNC(=O)c2ccc(O)c(-c3ccc(Cl)c(Cl)c3)c2)cc1`, the inhibition is 1.15%.
On the same count and under the same terms, the result for `CCOC(=O)CN(c1ccc(Br)cc1OCCOc1cc(Br)ccc1N(CC(=O)OCC)C(C)C(=O)OCC)C(C)C(=O)OCC` (stereo unspecified) reads -0.2%.
In the case of `O=C(Nc1nccs1)c1cn(-c2ccccc2)nc1-c1ccc(Cl)s1`, the inhibition was 2.82%.
`CCc1ccc(NC(=O)c2ccc(CN3CCCN(Cc4cccc(C)c4)CC3)cc2)cc1`: the inhibition stood at 9.33%.
Take `O=C(Nc1ccc(OC2CCN(Cc3ccsc3)C2)c(Cl)c1)c1ccsc1` (stereo unspecified): the inhibition was determined as 2.64%.
As to `O=c1cc(NCCCNC(CNCCc2ccccc2)c2cc(Br)cc(Br)c2)[nH]c2ccccc12` (stereo unspecified), the inhibition is 3.4%.
In the case of `CCOC(=O)c1cc(=O)c2ccc(OCC#N)cc2o1`, the inhibition came to 82.1%.
On the same count and under the same terms, next, `Cc1ccccc1Cn1c(CN2CCC(C(=O)NC3CC3)CC2)cc2ccccc21`: 1.99%.
In the case of `CCN(CCNC(=O)C1CCN(c2cc(-c3cccc(C)c3)ncn2)CC1)Cc1ccccc1`, the inhibition is 3.37%.
Take `CC(C)CCN1CCCN(Cc2ccc(C(=O)NCc3ccc(Cl)cc3)cc2)CC1`: the inhibition amounted to 0.59%.
For `Cc1ccc(O)c(-c2cc(C(=O)Nc3ccc(S(=O)(=O)N4CCCCCC4)cc3)[nH]n2)c1`, the inhibition was -1.17%.
Turning to `COc1ccccc1CNc1nc(Nc2ccccc2C)nc2ccccc12`, the inhibition came out at 54.5%.
Consider `COc1cccc(Cn2ccc3c4c(N)nc(N)nc4ccc32)c1`, for which the inhibition is 96%.
As for `CN(C)Cc1ccc2cc(NC(=O)c3ccc(-c4ccc(Cl)cc4)cc3)ccc2c1`, the inhibition was determined as 3.04%.
Take `Fc1cc(Cl)ccc1Nc1ccnc2cc(-c3ccc(CN4CCNCC4)o3)ccc12`: the inhibition came out at 1.16%.
With `O=C(NCCCCN1CCC(c2ccc3ccccc3c2O)CC1)c1ccc(NC(=O)c2ccc(Cl)cc2)cc1`, the inhibition stood at 1.46%.
For `COc1ccc2nccc([C@@H](O)CN3CCC(NC(=O)/C=C/c4ccc5[nH]c(=O)ccc5c4)CC3)c2c1`, the inhibition is 1.78%.
As to `COc1ccccc1CC1CCCN(C2CCC(NC(=O)c3cc4ccccc4[nH]3)CC2)C1` (stereo unspecified), the inhibition is 0.32%.
Regarding `CC(C)NCc1cccc(-c2ccc(NC(=O)c3ccc(F)cc3)cc2)c1`, the inhibition turned out to be 3.2%.
The same measure, in the same setting: next, `COc1ccc(Nc2nccc(N3CCC(NC(=O)Nc4cc(C)ccc4C)C3)n2)cc1` (stereo unspecified): 7.52%; `CO/C(=C\C=C\c1cc2cc(Cl)c(Cl)cc2[nH]1)C(=O)NCCCN1CCN(c2cccc(CCCO)c2)CC1`: 5.32%; `CC[C@H](C)CNC(=O)c1cccc(-c2ccc(CN3CCC(N4CCCC4)CC3)cc2)n1`: 0.54%.
Take `Fc1ccc(C2N=C(SCCSC3=NC(c4ccc(F)cc4)C(c4ccc(F)cc4)N3)NC2c2ccc(F)cc2)cc1` (stereo unspecified): the inhibition was found to be 3.1%.
Take `CCc1cc(Cc2cnc(N)nc2N)cc(CC)c1OC`: the inhibition was 0.46%.
Regarding `O=C(Nc1cccc(CN2CCN(Cc3cccc(O)c3)CC2)c1)c1ccc(Cl)c(Cl)c1`, the inhibition is -0.84%.
